Compounds with a hit are over-represented: about 3.9% of the library has one in this group of screens.
BH1578 lux ind: quorum light induction in luxS cqsA deficient V. cholerae | activation, % at 18.7 µM | V. cholerae BH1578 lux reporter, luminescence, 6 h | AID 588436 | 350,000 tested, 0.16% active; in the data active = activation mostly above about 9.7%, no sharp cut-off; inconclusive = no clear call, values can overlap the other calls; inactive = mostly below about 3.7%
BoNT-F LC inh: BoNT F light chain protease inhibition. Multiplex microsphere protease cleavage assay, flow cytometry. inhibition, % at 10 µM. 360,000 tested, 0.22% active; in the data active = inhibition above about 35%, passing the limit was not always enough; inconclusive = no clear call, values can overlap the other calls; also: plate controls were buffer without enzyme for full effect and enzyme alone for no effect
Autofluor counter: flagged as autofluorescent in microsphere protease counterscreen | fluorescence intensity (concentration not given with the values) | compound autofluorescence counterscreen, microsphere flow cytometry; hits give high values | AID 624483 | 360,000 tested, 3.1% active; in the data active = fluorescence intensity above about 16000; inconclusive = no clear call, values can overlap the other calls
Anthrax LF prot: inhibitors of Bacillus anthracis lethal factor protease | 360,000 tested, 0.12% active | P15917 | multiplex microsphere protease cleavage assay, LF | inhibition, % at 10 µM; also: plate controls were buffer without enzyme for full effect and enzyme alone for no effect
MazEF act: activators of E. coli MazEF toxin-antitoxin RNase; P0AE70; FAM/BHQ RNA-DNA oligo cleavage fluorescence, 5 h; activation, % at 20 µM; 350,000 tested, 0.32% active; in the data active = activation above about 50%
Target sequence (P0AE70 whole entry, looked up): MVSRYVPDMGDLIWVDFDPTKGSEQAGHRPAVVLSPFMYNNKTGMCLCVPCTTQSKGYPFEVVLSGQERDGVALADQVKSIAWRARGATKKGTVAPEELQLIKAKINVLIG
BoNT-A LC inh2: BoNT A light chain protease inhibition; multiplex microsphere protease substrate cleavage, flow cytometry; inhibition, % at 10 µM; 360,000 tested, 0.17% active; AID 588499; also: plate controls were buffer without enzyme for full effect and enzyme alone for no effect
BoNT-A LC CP1: inhibitors of Botulinum neurotoxin A light chain protease; multiplex microsphere protease assay, flow cytometry; 720 tested, 3% active; AID 602139; shares compounds with BoNT-F LC inh; inhibition, % at 10 µM; in the data active = inhibition above about 32%
BoNT-F LC CP1: blocks botulinum neurotoxin F light chain protease | inhibition, % at 10 µM | multiplex microsphere protease cleavage assay, flow cytometry | shares compounds with BoNT-F LC inh | AID 602140 | 720 tested, under 10 active; call rule not given here
LF protease CP1: Bacillus anthracis lethal factor protease inhibition | inhibition, % at 10 µM | multiplex microsphere protease cleavage assay, LF | 720 tested, under 10 active | shares compounds with BoNT-F LC inh; call rule not given here
An asterisk follows results filed as active; i = inactive; ? = inconclusive; nt = no result given; + = active, no number. Rule as the data show it, unless noted: active = inhibition above about 30%; inconclusive = no clear call, values can overlap the other calls; inactive = below that.

SMILES	BH1578 lux ind	BoNT-F LC inh	Autofluor counter	Anthrax LF prot	MazEF act	BoNT-A LC inh2	BoNT-A LC CP1	BoNT-F LC CP1	LF protease CP1
Cn1c(=O)c(/C=C/c2ccc(F)cc2)nc2ccccc21	-1.3	1.6	4159	16.3	-12.3	32.6*	23.7	2.5	9.2
CCOC(=O)c1c(CN2CCCCC2)n(C)c2cc(Br)c(OC)cc12	8.3	-9.9	4049	0.3	1.0	-0.3	nt	nt	nt
CCOc1ccccc1NC(=O)c1cnc(NS(=O)(=O)c2ccccc2)nc1	-0.3	2.6	4158	-2.9	-6.4	-1.4	nt	nt	nt
O=C(CSc1ccc(Cl)cc1)Nc1cccc(-c2nc3ccccc3[nH]2)c1	-0.3	1.8	1987	-0.3	-6.5	1.1	nt	nt	nt
Cc1ccc(NC(=O)CCc2ccc(C)o2)c(Br)c1	-1.6	90.9*	3907	-12.4	-9.1	3.4	-0.1	-2.2	-2.8
COc1ccccc1NCC(=O)NNCC(=O)Nc1ccc(F)c(Cl)c1	-0.8	0.8	2362	1.7	12.1	0.1	nt	nt	nt
Cc1cc(-c2nnc(SCC(=O)Nc3ccccc3)n2C)no1	i	?	4305	31.8*	-5.2	?	0.6	0.5	7.5
N/C(=N\OC(=O)c1ccccc1)C(Cc1ccccc1)C(=O)NOC(=O)c1ccccc1 (centres undefined)	i	-6.7	2904	-2.5	-2.6	-0.4	nt	nt	nt
O=C(COc1ccccc1)NCc1n[nH]c(=S)n1-c1ccccc1	0.1	46.6*	4390	0.7	1.5	7.4	0.7	-0.4	-0.2
Cc1cc2cc(CNC(=O)Nc3ccccc3)ccc2n1C	0.9	-153.4	2200	-78.2	9.7	55.6*	9.7	-48.2	-8.0
NC(=O)C1CCN(C(=O)CCNS(=O)(=O)c2ccccc2F)CC1	i	2.8	3156	-5.1	0.3	0.3	nt	nt	nt
CCCCNC(=O)c1cc(-c2ccc(OC)cc2)on1	-1.2	2.7	10529	-2.6	-0.5	1.2	nt	nt	nt
CC(C)N(Cc1ccccc1)C(=O)CC(=O)N(Cc1ccccc1)C(C)C	i	36.2*	5070	12.2	-12.2	8.7	0.1	-3.7	-1.9
CCC(CC)C(=O)NCc1ccc2c(c1)cc(C)n2C	-0.7	-37.0	3772	-1.3	0.3	32.0*	1.7	-4.6	-1.9
O=C(COC(=O)c1cc(-c2cccs2)nc2ccccc12)NCc1ccco1	0.0	-1.6	3422	-2.4	-1.8	0.2	nt	nt	nt
CCOC(=O)NCc1ccc2c(c1)cc(C)n2C	i	21.5	13397	41.8*	-1.6	41.3*	-0.1	-7.5	-1.2
CCC(=O)Nc1cccc(C(=O)N(Cc2ccccc2)Cc2ccccc2)c1	i	44.1*	4143	2.9	6.4	-1.9	-0.8	-1.8	-3.4
CC1(C)CC(=O)C(C(c2ccc(Br)cc2)C2C(=O)CC(C)(C)CC2=O)C(=O)C1	-1.2	?	3905	8.7	2.1	-3.1	nt	nt	nt
CC1Oc2ccccc2N(CC(=O)NC2CCCC2)C1=O (centres undefined)	-4.0	35.4*	3948	-0.6	4.2	0.9	-2.2	-3.0	2.8
O=c1c(/C=C(\O)c2ccc(F)cc2)nc2ccccc2n1-c1ccccc1	-0.5	193.7*	14800	32.1*	-516.1	46.2*	19.7	6.8	7.9
CCOC(=O)c1cnc2c(cnn2C)c1Oc1ccc(OC)cc1	i	2.0	3973	-3.1	4.0	0.0	nt	nt	nt
O=C1CN(C(=O)c2ccc(Cl)c([N+](=O)[O-])c2)c2ccccc2N1	i	5.9	3053	32.1*	6.6	0.6	0.2	0.3	0.6
Cc1cc2cc(CNC(=O)CC(C)C)ccc2n1C	-16.4	12.8	17533*	33.8*	-0.2	30.9*	0.5	-6.7	-1.8
CC(C)N(C)Cc1cn(C)nc1-c1ccc(Oc2ccccc2)cc1	-0.2	35.5*	3249	0.0	13.5	-2.3	-0.4	-6.5	1.3
CSCC[C@H](NC(=O)OC(C)(C)C)C(=O)N1CCC(C(=O)N[C@H](C(=O)O)C(C)C)CC1	-0.5	-5.2	10667	-0.8	4.4	-0.9	nt	nt	nt
SMILES	BH1578 lux ind	BoNT-F LC inh	Autofluor counter	Anthrax LF prot	MazEF act	BoNT-A LC inh2	BoNT-A LC CP1	BoNT-F LC CP1	LF protease CP1
c1ccc2c(C3=NNC(=NC4CC4)SC3)c[nH]c2c1	8.5	-10.5	4586	12.1	3.7	40.6*	6.8	-19.4	8.7
Cc1ccc2c(c1)N(CC(=O)N1CCCCC1)C(=O)CO2	-1.8	4.2	3681	-7.7	3.2	1.2	nt	nt	nt
Nc1nc(-c2cccnc2)nn1C(=O)CCc1ccccc1	-0.3	-1.4	8911	-5.3	3.8	0.4	nt	nt	nt
O=C(NCc1ccc(F)cc1)c1noc2c1CCCCC2	-4.2	5.2	10547	-0.4	5.3	0.6	nt	nt	nt
CCOC(=O)CCCCC(=O)c1[nH]c(=O)[nH]c1CSc1nc(C)cc(=O)[nH]1	-0.2	47.3*	6552	3.9	-9.3	7.6	1.2	4.4	-1.9
N=c1c2c(-c3ccccc3)c(-c3ccccc3)n(Cc3ccco3)c2ncn1Cc1ccccc1	4.8	7.8	4453	5.2	10.0	0.5	nt	nt	nt
Cc1nc(C)c(-c2ccn(C(=O)NC(C)C)n2)s1	-0.6	38.3*	3164	3.2	-15.5	0.8	1.7	-2.0	2.6
CCNS(=O)(=O)c1ccc(NS(C)(=O)=O)cc1	-0.4	8.1	7693	-1.4	5.0	0.7	nt	nt	nt
COc1ccc(NC(=O)C2CCCC2)cc1S(=O)(=O)N1CCOCC1	i	-2.7	5483	-1.4	3.5	-3.2	nt	nt	nt
CSc1cnc2c(=O)[nH]c(=O)n(C)c2n1	-0.3	25.4	2143	-0.5	-3.7	2.3	nt	nt	nt
CCOc1ccc(NC(=O)C2CC(=O)N3CCCN=C3S2)cc1 (centres undefined)	-1.2	3.5	3965	5.3	-2.8	0.7	nt	nt	nt
COc1ccc(C(=O)/C=C2/c3ccccc3CC(C)(C)N2C)cc1OC	-0.2	-3.2	2528	-0.1	4.9	-0.1	nt	nt	nt
O=S(=O)(Nc1ccc(Cl)nn1)c1ccccc1	-0.3	38.3*	4098	0.0	-3.8	5.8	-2.0	-1.3	-2.6
CCCS(=O)(=O)NCc1ccc2c(c1)cc(C)n2C	i	-41.4	?	3.4	-21.3	69.3*	1.4	-13.8	-2.4
COc1ccc(C(=O)c2ccccc2)cc1	-0.2	-8.8	2033	-2.1	4.6	-0.2	nt	nt	nt
COc1ccc2cc(C(c3nnnn3CCc3ccccc3)N3CCC(O)CC3)c(=O)[nH]c2c1 (centres undefined)	-1.8	+	38811*	14.8	8.5	30.5*	2.2	-4.8	-7.7
O=C(NCCNC(=O)c1ccc(Cl)cc1Cl)c1cnccn1	-0.1	-1.1	2868	11.5	7.7	-1.9	nt	nt	nt

Source: PubChem
